# In the supplement of paper PMC11732987, “Enantioselective OTUD7B fragment discovery through chemoproteomics screening and high-throughput optimisation” (Communications Chemistry, 2025):
# Unmarked numbers belong to inactive results.
# What was measured:
# Assay in all cases: log2 ratio of Biotin-Ahx-Ub-VS probe labelling (fragment/DMSO); higher = less target engagement (more negative = stronger competition), active = hit call of the paper (q ≤ 0.05, log2 ratio ≤ -1)
# Conditions in all cases: compound concentration: 200 uM; treatment time: 3 h
# USP42 = biological target: T1, USP42 (UniProt Q9H9J4)
# T1 sequence (whole entry): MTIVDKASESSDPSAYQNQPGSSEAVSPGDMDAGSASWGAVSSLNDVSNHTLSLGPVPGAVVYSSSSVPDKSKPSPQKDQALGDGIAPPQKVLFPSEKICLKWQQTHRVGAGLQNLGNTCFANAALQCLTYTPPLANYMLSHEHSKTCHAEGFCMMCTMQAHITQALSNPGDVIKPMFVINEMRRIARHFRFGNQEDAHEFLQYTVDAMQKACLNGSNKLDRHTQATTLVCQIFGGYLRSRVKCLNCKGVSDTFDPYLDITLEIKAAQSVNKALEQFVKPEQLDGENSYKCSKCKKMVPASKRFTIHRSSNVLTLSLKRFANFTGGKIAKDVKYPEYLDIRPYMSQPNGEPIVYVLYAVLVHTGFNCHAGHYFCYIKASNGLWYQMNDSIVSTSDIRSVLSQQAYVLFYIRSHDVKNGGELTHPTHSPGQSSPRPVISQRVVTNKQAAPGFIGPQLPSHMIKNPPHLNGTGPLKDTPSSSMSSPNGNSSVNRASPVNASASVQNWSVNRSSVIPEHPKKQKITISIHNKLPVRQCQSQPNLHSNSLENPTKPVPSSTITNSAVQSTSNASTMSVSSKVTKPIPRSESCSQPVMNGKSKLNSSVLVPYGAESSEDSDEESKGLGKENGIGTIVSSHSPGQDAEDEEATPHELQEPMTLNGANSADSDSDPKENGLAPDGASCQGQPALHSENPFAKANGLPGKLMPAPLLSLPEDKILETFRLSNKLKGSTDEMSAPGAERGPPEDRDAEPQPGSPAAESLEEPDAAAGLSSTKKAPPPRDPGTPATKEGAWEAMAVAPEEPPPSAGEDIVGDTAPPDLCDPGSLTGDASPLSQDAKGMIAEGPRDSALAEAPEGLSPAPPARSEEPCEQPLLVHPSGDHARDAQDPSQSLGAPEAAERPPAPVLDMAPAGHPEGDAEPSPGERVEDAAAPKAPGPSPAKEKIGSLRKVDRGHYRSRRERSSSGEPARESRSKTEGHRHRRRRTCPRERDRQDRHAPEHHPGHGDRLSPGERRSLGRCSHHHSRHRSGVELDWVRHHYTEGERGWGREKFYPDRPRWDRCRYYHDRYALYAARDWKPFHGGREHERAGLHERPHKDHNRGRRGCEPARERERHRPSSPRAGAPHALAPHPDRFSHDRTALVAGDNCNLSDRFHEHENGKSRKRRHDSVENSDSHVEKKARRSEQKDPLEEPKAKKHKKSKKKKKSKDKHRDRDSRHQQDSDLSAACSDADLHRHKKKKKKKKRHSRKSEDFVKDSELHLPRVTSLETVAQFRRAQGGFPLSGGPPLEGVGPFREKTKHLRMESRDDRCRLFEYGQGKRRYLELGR
# Summary of the method: (§1)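 Labelling with Biotin-Ahx-Ub-VS (0.5 µM final, 1 h) followed a 3 h triplicate treatment of HEK293T lysate (495 µg per sample, Tris/CHAPS/IGEPAL buffer with protease inhibitors) with fragment at 200 µM or vehicle. Labelled DUBs were NeutrAvidin-enriched, digested with LysC and trypsin, and run by diaPASEF LC-MS/MS. The values, average log2 fragment/vehicle ratios by unpaired t-test, come from global-median-normalised Spectronaut label-free quantities. Proteins with ≥2 unique peptides were used.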
# USP46 = USP46 (UniProt P62068)
# Chain of USP46 (P62068 whole entry): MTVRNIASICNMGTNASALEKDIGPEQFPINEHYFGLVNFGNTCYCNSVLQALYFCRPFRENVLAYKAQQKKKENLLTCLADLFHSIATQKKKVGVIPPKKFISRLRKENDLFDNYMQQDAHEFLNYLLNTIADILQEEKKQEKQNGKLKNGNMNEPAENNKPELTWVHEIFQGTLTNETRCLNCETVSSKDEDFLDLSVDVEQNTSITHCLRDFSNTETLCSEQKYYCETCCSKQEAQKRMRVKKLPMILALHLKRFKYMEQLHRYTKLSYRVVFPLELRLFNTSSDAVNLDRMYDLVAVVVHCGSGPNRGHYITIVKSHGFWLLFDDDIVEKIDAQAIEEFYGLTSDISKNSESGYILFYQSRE
# Summary of the method: as §1
# USP47 = biological target: T2, USP47 (UniProt Q96K76)
# T2 sequence (whole entry): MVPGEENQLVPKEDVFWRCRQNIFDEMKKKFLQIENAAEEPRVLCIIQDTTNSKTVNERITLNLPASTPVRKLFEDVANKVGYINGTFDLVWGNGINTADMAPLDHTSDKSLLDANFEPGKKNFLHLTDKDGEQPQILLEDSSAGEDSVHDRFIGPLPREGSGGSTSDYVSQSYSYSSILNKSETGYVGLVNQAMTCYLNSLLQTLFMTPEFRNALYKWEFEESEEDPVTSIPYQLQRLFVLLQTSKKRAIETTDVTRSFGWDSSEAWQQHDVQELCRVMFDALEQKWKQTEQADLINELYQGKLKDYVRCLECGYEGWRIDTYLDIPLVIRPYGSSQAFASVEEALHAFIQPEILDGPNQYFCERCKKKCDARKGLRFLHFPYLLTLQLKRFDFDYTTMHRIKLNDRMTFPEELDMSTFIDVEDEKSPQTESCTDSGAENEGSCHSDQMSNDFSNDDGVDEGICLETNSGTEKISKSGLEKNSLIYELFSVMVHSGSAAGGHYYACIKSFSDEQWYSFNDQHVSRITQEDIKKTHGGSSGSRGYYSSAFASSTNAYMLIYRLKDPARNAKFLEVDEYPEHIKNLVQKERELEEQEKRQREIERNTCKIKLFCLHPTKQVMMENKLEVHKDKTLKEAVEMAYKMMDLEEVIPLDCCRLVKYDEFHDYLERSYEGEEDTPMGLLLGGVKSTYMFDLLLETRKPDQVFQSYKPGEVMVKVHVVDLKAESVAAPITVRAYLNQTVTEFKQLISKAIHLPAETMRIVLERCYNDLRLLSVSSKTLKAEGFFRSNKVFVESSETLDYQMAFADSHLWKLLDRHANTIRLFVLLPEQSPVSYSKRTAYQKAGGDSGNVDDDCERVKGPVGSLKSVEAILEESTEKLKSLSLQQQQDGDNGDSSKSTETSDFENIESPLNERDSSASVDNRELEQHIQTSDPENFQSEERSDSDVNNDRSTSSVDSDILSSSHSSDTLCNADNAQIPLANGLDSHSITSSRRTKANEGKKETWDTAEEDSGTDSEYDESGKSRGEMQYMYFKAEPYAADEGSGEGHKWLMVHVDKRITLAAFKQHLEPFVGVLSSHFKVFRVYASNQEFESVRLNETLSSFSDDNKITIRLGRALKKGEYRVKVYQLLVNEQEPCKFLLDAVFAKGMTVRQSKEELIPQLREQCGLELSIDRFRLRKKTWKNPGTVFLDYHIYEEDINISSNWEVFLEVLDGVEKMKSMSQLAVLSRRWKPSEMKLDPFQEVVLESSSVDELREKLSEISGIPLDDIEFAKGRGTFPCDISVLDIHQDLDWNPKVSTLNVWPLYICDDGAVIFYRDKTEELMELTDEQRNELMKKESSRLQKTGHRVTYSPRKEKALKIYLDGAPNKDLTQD
# Summary of the method: as §1
# USP48 = biological target: T3, USP48 (UniProt Q86UV5)
# T3 sequence (whole entry): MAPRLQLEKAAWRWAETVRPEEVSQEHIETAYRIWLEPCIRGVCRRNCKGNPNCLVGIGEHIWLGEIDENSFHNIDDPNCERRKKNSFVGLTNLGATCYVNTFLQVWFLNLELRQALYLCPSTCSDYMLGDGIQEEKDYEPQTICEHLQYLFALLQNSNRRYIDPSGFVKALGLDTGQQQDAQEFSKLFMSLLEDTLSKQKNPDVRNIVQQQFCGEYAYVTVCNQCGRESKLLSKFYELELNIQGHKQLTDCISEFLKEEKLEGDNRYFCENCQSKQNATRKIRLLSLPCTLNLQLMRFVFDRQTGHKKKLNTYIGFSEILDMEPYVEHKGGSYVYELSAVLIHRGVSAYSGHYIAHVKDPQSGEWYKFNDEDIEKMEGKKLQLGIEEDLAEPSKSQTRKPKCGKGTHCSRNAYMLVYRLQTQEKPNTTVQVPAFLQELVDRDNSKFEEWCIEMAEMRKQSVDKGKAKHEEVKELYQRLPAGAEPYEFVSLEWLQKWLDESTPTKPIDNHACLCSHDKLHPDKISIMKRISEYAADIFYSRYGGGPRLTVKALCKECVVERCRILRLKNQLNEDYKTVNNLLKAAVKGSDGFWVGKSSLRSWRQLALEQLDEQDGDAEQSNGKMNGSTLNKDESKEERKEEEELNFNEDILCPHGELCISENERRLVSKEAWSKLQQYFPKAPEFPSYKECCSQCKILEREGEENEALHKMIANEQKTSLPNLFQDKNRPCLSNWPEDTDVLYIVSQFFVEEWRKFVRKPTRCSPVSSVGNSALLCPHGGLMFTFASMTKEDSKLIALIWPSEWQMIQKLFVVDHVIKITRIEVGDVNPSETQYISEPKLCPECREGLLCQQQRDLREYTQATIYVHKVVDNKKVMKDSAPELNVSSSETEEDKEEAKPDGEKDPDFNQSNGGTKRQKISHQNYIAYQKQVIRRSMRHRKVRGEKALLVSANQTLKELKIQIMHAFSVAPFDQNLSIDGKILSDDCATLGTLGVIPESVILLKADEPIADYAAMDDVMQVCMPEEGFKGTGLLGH
# Summary of the method: as §1
# USP5 = biological target: T4, USP5 (UniProt P45974)
# T4 sequence (whole entry): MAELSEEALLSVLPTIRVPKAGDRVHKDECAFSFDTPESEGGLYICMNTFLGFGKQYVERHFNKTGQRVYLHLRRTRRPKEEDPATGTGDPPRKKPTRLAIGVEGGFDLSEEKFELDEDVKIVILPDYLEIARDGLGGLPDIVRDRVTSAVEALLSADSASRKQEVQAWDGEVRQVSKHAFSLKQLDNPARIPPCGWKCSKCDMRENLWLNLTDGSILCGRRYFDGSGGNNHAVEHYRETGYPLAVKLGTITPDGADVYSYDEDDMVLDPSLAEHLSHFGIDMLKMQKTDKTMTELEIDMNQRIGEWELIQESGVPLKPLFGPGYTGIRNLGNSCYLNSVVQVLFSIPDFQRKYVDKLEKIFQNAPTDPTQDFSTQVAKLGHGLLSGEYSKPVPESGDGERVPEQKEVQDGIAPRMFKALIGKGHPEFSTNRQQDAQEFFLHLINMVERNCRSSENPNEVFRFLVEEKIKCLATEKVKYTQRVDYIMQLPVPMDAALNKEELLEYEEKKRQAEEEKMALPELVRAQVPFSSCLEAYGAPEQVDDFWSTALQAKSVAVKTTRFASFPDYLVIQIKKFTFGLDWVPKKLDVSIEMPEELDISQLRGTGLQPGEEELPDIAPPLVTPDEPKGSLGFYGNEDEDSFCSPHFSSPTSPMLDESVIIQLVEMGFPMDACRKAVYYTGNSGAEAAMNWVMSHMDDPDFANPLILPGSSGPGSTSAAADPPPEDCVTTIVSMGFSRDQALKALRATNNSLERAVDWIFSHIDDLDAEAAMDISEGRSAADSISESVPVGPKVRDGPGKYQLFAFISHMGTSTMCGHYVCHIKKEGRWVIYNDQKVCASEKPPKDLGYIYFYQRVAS
# Summary of the method: as §1
# USP54 = USP54 (UniProt Q70EL1)
# Summary of the method: as §1
# USP7 = USP7 (UniProt Q93009)
# Chain of USP7 (Q93009 whole entry, looked up): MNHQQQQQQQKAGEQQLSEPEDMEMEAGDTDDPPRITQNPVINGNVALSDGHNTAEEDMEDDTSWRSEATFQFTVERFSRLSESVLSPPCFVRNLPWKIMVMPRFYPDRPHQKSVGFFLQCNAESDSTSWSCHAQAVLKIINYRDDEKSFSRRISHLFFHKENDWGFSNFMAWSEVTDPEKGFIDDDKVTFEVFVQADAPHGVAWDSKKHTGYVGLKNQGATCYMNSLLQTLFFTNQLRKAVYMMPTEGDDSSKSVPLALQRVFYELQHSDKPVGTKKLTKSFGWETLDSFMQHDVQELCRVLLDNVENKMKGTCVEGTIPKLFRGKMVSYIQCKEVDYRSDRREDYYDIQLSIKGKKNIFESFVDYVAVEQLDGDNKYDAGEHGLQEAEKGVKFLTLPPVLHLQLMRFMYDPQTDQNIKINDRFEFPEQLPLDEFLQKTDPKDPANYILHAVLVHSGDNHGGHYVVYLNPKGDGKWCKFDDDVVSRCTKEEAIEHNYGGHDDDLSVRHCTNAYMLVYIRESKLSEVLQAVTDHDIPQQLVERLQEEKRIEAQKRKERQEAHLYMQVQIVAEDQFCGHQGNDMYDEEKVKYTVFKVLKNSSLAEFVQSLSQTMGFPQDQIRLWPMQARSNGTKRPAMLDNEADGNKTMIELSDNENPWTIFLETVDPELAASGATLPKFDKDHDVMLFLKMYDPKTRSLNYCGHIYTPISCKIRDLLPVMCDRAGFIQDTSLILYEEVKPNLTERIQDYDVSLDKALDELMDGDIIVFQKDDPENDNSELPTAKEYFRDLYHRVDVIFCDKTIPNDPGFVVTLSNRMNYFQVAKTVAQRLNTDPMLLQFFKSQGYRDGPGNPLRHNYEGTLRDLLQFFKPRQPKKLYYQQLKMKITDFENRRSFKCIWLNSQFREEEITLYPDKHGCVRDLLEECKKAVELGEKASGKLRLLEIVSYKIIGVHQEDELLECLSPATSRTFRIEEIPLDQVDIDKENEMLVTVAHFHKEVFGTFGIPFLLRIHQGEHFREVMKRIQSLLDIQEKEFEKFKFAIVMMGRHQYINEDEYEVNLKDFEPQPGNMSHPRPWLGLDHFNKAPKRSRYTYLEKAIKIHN
# Summary of the method: as §1
# USP8 = biological target: T5, USP8 (UniProt P40818)
# T5 sequence (whole entry): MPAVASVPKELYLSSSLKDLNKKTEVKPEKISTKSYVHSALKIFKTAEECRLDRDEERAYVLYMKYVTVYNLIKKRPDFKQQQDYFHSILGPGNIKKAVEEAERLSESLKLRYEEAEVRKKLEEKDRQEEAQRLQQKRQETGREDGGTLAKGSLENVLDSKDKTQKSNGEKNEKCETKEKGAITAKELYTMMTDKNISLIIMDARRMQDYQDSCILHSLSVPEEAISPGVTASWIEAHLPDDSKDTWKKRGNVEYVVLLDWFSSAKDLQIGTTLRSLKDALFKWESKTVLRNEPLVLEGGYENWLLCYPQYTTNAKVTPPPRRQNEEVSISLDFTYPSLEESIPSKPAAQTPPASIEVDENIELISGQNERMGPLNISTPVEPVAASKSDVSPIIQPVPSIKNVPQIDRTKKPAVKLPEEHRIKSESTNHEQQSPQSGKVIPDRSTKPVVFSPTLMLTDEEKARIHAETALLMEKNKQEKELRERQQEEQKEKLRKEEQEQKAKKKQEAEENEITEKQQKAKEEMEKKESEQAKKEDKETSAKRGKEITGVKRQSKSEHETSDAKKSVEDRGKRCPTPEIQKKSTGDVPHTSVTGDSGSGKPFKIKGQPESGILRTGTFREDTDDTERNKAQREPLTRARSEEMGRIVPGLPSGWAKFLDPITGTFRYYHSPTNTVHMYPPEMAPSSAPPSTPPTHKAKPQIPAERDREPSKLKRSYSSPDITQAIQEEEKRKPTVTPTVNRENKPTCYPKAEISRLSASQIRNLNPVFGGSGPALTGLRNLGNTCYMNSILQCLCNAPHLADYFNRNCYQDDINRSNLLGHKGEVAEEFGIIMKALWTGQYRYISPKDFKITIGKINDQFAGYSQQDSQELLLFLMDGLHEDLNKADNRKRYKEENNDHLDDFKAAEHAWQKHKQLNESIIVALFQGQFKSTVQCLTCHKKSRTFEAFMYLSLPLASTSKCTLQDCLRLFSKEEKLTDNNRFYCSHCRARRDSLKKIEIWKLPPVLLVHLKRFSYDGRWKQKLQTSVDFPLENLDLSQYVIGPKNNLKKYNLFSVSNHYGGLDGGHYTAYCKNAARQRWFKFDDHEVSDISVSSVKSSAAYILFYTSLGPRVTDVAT
# Summary of the method: as §1
# USP9X = USP9X (UniProt Q93008)
# Chain of USP9X (Q93008 whole entry): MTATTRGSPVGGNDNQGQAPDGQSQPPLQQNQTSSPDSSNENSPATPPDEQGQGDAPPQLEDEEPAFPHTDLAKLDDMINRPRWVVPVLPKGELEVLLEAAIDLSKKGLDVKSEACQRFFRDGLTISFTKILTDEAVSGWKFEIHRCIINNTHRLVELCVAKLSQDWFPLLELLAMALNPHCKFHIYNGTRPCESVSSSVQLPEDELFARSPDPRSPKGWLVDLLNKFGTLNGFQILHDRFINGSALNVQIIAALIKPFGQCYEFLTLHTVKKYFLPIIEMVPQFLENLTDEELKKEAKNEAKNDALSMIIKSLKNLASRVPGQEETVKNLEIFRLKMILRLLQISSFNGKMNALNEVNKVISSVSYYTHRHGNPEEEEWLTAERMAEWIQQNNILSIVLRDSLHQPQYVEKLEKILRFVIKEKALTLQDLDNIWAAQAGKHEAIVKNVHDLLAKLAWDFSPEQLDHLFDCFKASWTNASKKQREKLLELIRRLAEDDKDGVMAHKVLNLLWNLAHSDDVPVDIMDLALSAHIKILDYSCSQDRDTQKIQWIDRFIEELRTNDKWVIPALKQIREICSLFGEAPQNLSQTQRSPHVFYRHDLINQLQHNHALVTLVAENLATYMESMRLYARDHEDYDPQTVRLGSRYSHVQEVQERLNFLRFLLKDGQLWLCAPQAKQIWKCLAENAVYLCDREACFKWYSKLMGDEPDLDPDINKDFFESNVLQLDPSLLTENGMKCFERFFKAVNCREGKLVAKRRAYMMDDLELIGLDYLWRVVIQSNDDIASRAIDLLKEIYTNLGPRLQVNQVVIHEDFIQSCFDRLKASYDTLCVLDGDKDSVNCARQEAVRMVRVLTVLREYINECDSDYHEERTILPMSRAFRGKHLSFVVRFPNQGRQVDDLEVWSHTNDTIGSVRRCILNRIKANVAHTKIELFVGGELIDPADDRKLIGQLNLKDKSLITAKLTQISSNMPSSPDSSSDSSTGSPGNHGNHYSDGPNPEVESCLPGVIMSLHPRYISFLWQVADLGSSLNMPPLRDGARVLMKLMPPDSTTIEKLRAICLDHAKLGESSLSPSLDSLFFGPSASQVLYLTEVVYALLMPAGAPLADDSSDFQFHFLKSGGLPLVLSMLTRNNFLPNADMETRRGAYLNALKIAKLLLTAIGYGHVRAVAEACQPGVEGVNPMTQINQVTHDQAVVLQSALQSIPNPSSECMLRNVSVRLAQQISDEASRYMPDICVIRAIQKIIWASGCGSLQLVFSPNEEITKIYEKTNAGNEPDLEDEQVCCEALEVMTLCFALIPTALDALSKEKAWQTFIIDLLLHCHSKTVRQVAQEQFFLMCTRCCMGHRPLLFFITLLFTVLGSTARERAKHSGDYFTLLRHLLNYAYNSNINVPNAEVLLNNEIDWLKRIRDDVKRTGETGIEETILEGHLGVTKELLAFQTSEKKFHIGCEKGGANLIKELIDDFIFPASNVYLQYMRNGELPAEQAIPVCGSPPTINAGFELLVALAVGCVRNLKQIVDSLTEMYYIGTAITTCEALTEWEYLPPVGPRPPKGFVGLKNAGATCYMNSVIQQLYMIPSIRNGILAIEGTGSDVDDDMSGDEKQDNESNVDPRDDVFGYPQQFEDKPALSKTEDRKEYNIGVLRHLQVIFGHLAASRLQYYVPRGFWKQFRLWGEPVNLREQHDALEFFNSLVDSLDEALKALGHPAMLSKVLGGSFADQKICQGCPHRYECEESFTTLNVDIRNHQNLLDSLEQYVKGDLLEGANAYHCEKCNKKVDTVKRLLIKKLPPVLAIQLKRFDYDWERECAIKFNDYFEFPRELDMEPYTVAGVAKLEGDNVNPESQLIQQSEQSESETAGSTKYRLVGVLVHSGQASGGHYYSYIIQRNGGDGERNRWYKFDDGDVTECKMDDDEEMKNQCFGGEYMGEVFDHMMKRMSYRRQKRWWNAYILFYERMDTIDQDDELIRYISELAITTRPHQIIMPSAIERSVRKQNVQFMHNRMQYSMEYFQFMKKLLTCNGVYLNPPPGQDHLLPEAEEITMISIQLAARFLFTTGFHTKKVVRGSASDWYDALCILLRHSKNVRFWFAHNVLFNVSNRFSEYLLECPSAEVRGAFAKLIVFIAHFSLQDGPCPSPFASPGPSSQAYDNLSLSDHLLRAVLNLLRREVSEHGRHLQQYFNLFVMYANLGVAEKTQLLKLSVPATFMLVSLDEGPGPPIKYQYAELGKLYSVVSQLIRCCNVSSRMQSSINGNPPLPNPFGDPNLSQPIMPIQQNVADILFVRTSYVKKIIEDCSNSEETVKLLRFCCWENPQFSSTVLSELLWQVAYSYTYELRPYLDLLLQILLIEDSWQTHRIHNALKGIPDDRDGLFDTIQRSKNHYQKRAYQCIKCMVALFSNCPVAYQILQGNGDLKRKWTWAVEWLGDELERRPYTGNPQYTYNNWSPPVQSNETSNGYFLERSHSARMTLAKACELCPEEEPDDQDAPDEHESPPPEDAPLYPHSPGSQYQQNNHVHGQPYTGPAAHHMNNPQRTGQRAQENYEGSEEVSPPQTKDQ
# Summary of the method: as §1
# UniProt O00487 = biological target: UniProt O00487
# Chain of UniProt O00487 (O00487 whole entry): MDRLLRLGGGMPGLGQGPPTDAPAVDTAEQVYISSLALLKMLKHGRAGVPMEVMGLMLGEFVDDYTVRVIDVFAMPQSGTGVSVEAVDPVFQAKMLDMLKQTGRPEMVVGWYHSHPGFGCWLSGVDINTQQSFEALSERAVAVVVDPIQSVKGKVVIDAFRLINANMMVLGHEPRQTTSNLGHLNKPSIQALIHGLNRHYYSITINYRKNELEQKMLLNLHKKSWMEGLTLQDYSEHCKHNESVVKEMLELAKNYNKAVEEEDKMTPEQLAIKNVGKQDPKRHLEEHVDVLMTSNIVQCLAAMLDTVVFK
# Summary of the method: as §1
structure (smiles),measurement,setting,value
O=C(CCl)N(C1CCCC1)C1CCS(=O)(=O)C1 (stereo not given),log2 ratio of Biotin-Ahx-Ub-VS probe labelling,USP42,0.228
same,log2 ratio of Biotin-Ahx-Ub-VS probe labelling,USP46,-0.0761
same,log2 ratio of Biotin-Ahx-Ub-VS probe labelling,USP47,-0.442
same,log2 ratio of Biotin-Ahx-Ub-VS probe labelling,USP48,-1.18 (active)
same,log2 ratio of Biotin-Ahx-Ub-VS probe labelling,USP5,0.124
same,log2 ratio of Biotin-Ahx-Ub-VS probe labelling,USP54,-0.384
same,log2 ratio of Biotin-Ahx-Ub-VS probe labelling,USP7,-0.798
same,log2 ratio of Biotin-Ahx-Ub-VS probe labelling,USP8,0.0542
same,log2 ratio of Biotin-Ahx-Ub-VS probe labelling,USP9X,-0.0338
same,log2 ratio of Biotin-Ahx-Ub-VS probe labelling,UniProt O00487,-0.119
